PubChem BioAssay
Activity calls are given as the source filed them. Unless noted, the rule behind the calls is not given here.

How the values were obtained:
[1] = compounds binding Alexa647 anti-His antibody – biochemical, small-molecule microarray, 635 nm fluorescence, artefact control for SMM control protein annotation, primary screen (AID 1128); conditions: higher = more signal;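 note: score merges feature fluorescence with signal-to-noise for each printed compound spot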
[2] = system: Human papillomavirus type 1a E7 protein (residues 1-88); assay: HPV1a E7 small-molecule binders, primary screen, biochemical, small-molecule microarray, residues 1-88, 635 nm (AID 1129); conditions: small-molecule microarray binding, fluorescence 635 nm; higher = more signal
[3] = target: Focal adhesion kinase 1 (Homo sapiens) (UniProt Q05397); assay: PTK2 protein binding on printed compound slides – biochemical, small-molecule microarray, 635/667 nm fluorescence, BSA, DTT, primary screen (AID 1130); conditions: 635 nm fluorescence, higher = more signal;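 note: composite of spot emission at 667 nm and signal to noise over triplicate slides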
[4] = system: Fibrinogen (Alexa647-labelled); assay: Alexa647-fibrinogen binding to printed small molecules – biochemical, small-molecule microarray, 635/667 nm fluorescence, artefact control for SMM control-protein annotation, profiling panel (AID 1131); conditions: fibrinogen-A647 binding fluorescence, higher = more signal;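 note: z-score merges 667 nm fluorescence with per-spot signal-to-noise over triplicate slides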
[5] = target: Follistatin (Homo sapiens) (UniProt P19883); assay: FST protein binding to printed compounds – biochemical, small-molecule microarray, 635/667 nm fluorescence, primary screen (AID 1132); conditions: 635 nm fluorescence, higher = more signal
[6] = target: Fibroblast growth factor 2 (Homo sapiens) (UniProt P09038); assay: basic fibroblast growth factor binding to printed compounds – biochemical, small-molecule microarray, 635/667 nm fluorescence, primary screen (AID 1133); conditions: FGF2, fluorescence 635/667, higher = more signal
[7] = JC-1 mitochondrial potential readout, lung cancer cells – cell-based, A549, JC-1 fluorescence, basal, 24 h, 100 nL, profiling panel (AID 1138); conditions: higher = more signal;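 note: A549 lung adenocarcinoma cells under basal conditions with no added stimulus; test concentration not given here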
[8] = system: Lefty1; assay: Lefty1 protein binding to printed compounds – biochemical, small-molecule microarray, 635/667 nm fluorescence, primary screen (AID 1139); conditions: fluorescence 635/667, higher = more signal
[9] = system: wheat germ agglutinin (Triticum aestivum), Alexa647-labelled; assay: Alexa647-WGA lectin binding to printed small molecules – biochemical, small-molecule microarray, 635/667 nm fluorescence, artefact control for SMM control-protein annotation, profiling panel (AID 1140); conditions: WGA-A647 binding, 635 nm fluorescence, higher = more signal;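 note: score merges 667 nm feature emission with signal to noise over triplicate slides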
[10] = target: Luciferin 4-monooxygenase (Photinus pyralis) (UniProt P08659); assay: inhibition of purified Photinus pyralis luciferase – biochemical, luminescence, purified enzyme, 2006 set, primary screen (AID 1141); conditions: purified firefly luciferase, SteadyGlo luminescence, 30 min; higher = more signal, called active from +8 up or from −8 down;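 note: cell-free assay with purified firefly luciferase at 100 ng per well in PBS; test concentration not given here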
[11] = system: Wnt5a (protein binding on small-molecule microarray); assay: small molecules binding Wnt5a protein – biophysical, small-molecule microarray, 635/667 nm fluorescence, primary screen (AID 1142); conditions: 635 nm fluorescence, higher = more signal;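 note: fluorescence read at 667 nm with signal to noise per printed feature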
[12] = ATP-based viability of Huh7 replicon cells – cell-based, CellTiter-Glo luminescence, basal, 48 h, cytotoxicity control for HCV replication inhibitor project, primary screen (AID 1143); conditions: higher = more signal, called active from +8 up or from −8 down;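 note: Huh7 hepatoma cells carrying a hepatitis C replication reporter with no stimulus; test concentration not given here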
[13] = Pseudomonas biofilm growth suppression – PAO1 strain, BacTiter-Glo luminescence, LB-PBS, primary screen (AID 1144); conditions: P. aeruginosa PAO1 biofilm, 12 h, higher = more signal
[14] = basal CRE-LacZ reporter activity in PC12 – cell-based, unstimulated, primary screen (AID 1145); conditions: no forskolin, luminescence, 4.5 h, higher = more signal, called active from +8 up or from −8 down
[15] = forskolin-driven CRE-LacZ activity in PC12 – cell-based, CRE-LacZ reporter, forskolin-stimulated, primary screen (AID 1146); conditions: luminescence, 4.5 h, higher = more signal, called active from +8 up or from −8 down;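 note: PC12 cells with 6xCRE LacZ reporter stimulated by forskolin 10 µM; beta-galactosidase reporter signal reflecting CREB driven transcription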
[16] = target: Streptavidin (Streptomyces avidinii) (UniProt P22629); assay: compounds binding control protein streptavidin – biophysical, small-molecule microarray, 635/667 nm fluorescence, artefact control for SMM compound annotation, primary screen (AID 1147); conditions: higher = more signal;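 note: signal reflects streptavidin binding to arrayed compounds as a control protein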
[17] = probe aInhba binding on compound microarray – biochemical, small-molecule microarray, 635/667 nm fluorescence, primary screen (AID 1148); conditions: higher = more signal;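 note: score merges 667nm spot fluorescence with signal-to-noise for antibody binding to printed compounds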
[18] = target: Torsin-1A (Homo sapiens) (UniProt O14656); assay: TOR1A wild-type binding on microarray – cell lysate, small-molecule microarray, lysate, 635/667 nm, primary screen (AID 1149); conditions: COS7 hTOR1A-WT lysate, 635 nm fluorescence, higher = more signal
[19] = target: Torsin-1A (Homo sapiens) (UniProt O14656); assay: torsin A mutant lysate binding on microarrays – cell lysate, small-molecule microarray, COS7 lysate, 635/667 nm fluorescence, primary screen (AID 1150); conditions: COS7 hTOR1A mutant lysate, 635 nm fluorescence, higher = more signal;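 note: score pools 667 nm emission and signal to noise measuring lysate protein binding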
[20] = system: Sonic hedgehog protein (Shh); assay: Sonic hedgehog microarray binding compounds – biochemical, small-molecule microarray, 635/667 nm fluorescence, primary screen (AID 1151); conditions: 635 nm fluorescence, higher = more signal;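 note: Shh protein binding to compounds spotted on small-molecule microarray slides; score combines spot fluorescence intensity with signal-to-noise across triplicate slides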

Sequence of Luciferin 4-monooxygenase (Photinus pyralis) (P08659 whole entry, looked up): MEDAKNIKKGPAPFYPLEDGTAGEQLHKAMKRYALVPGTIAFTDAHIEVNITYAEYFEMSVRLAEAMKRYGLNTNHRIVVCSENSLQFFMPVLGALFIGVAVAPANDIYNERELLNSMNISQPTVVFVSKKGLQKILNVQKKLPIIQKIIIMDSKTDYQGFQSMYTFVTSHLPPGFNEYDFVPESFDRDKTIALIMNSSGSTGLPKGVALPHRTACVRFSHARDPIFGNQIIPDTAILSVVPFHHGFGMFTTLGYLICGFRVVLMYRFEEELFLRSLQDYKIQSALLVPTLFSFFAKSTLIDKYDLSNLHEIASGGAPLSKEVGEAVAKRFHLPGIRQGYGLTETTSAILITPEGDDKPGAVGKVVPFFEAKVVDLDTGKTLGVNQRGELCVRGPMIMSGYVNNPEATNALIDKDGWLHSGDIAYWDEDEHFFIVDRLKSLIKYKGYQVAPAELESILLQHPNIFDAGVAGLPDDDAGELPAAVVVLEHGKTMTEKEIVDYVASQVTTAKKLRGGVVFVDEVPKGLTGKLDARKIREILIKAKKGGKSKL
Sequence of Focal adhesion kinase 1 (Homo sapiens) (Q05397 whole entry, looked up): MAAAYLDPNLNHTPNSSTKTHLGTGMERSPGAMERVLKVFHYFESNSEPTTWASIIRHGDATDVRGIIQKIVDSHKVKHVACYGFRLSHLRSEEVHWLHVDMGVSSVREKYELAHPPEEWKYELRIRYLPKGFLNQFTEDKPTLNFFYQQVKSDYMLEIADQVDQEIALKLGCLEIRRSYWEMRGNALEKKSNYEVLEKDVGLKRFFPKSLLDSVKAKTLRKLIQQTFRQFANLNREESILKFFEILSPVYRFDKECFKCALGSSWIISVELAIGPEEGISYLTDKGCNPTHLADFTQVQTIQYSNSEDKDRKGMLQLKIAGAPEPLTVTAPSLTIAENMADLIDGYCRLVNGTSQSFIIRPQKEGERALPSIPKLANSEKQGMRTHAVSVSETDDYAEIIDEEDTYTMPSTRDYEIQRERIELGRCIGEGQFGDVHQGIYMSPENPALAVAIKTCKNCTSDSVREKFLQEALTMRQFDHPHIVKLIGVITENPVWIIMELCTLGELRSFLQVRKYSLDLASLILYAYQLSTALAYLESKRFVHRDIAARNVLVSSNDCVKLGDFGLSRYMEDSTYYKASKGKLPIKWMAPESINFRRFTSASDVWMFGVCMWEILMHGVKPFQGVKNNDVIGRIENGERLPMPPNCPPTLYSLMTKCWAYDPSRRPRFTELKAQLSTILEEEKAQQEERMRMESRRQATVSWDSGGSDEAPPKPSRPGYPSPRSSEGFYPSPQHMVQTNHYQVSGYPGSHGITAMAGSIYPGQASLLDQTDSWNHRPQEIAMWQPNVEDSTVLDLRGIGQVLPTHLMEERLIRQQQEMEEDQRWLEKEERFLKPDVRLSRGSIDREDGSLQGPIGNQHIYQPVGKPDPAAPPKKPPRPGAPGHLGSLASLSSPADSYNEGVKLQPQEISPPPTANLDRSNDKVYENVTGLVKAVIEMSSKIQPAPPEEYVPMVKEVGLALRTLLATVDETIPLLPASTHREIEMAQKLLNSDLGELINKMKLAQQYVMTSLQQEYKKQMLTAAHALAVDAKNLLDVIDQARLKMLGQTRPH
Sequence of Torsin-1A (Homo sapiens) (O14656 whole entry, looked up): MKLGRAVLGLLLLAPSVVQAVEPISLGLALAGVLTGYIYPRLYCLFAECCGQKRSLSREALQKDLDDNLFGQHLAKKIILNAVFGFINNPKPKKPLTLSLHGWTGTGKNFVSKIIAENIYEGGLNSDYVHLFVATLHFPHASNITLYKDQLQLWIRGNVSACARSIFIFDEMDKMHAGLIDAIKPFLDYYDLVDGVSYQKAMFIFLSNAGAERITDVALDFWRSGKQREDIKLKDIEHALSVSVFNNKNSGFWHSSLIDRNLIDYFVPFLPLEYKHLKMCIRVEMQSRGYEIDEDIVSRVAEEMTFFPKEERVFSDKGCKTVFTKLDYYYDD
Sequence of Follistatin (Homo sapiens) (P19883 whole entry, looked up): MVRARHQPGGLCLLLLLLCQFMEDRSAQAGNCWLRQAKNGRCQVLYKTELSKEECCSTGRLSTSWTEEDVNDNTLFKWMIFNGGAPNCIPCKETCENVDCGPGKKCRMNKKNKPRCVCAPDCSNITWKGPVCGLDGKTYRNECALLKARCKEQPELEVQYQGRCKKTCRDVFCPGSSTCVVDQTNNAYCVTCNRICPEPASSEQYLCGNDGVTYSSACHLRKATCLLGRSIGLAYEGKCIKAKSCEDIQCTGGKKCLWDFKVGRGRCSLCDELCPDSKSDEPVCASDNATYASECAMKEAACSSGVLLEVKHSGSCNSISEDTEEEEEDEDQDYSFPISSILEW
Sequence of Fibroblast growth factor 2 (Homo sapiens) (P09038 whole entry, looked up): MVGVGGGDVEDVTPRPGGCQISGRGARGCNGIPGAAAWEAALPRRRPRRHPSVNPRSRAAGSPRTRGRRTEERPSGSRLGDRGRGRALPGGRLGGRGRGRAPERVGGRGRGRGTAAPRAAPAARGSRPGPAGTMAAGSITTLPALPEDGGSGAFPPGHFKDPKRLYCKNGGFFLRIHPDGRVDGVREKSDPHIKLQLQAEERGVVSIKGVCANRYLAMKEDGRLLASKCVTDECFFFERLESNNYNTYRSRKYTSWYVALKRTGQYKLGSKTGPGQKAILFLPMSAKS
Sequence of Streptavidin (Streptomyces avidinii) (P22629 whole entry, looked up): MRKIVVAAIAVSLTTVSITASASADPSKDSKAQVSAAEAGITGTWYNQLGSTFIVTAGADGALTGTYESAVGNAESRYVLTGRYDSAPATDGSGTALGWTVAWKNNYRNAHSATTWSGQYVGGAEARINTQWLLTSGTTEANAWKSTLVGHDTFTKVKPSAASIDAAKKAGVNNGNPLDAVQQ

Compound	composite z-score [1]	composite z-score [2]	composite z-score [3]	composite z-score [4]	composite z-score [5]	composite z-score [6]	z-score [7]	composite z-score [8]	composite z-score [9]	z-score [10]	composite z-score [11]	z-score [12]	z-score [13]	z-score [14]	z-score [15]	composite z-score [16]	composite z-score [17]	composite z-score [18]	composite z-score [19]	composite z-score [20]
C[C@H]1NC(=O)[C@H](Cc2ccccc2)NC(=O)[C@@]23C(=O)N[C@@H](Cc4ccccc4)C2[C@H](C)[C@@]2(C)O[C@H]2C3/C=C/C/C=C\CNC1=O (stereo not given in full)	-0.708	-1.27	-0.261	-1.75	0.275	0.0643	0.593	-0.94	-0.585	-0.923 (inactive)	-0.182	-0.679 (inactive)	0.615 (inactive)	2.67 (inactive)	-0.522 (inactive)	-0.496	-0.179	-0.477	-0.402	0.249
CC(=O)NCCCC[C@@H]1NC(=O)[C@H]2C[C@@H](C(=O)NCCCCCC[N+](C)(C)C)[C@@H](c3cccc(OCCO)c3)N2C1=O	0.627	0.614	0.207	0.77	1.4	1.9	-1.12	1.39	0.656	0.692 (inactive)	0.408	-2.49 (inactive)	-1.01 (inactive)	-0.801 (inactive)	-0.812 (inactive)	0.927	-0.149	1.07	0.59	2.26
COc1ccc(C#Cc2ccc3c(c2)[C@]2(C(=O)N3)[C@H](C(=O)NC[C@H](O)c3ccccc3)[C@H]3C(=O)O[C@H](c4ccccc4)[C@H](c4ccccc4)N3[C@@H]2c2ccc(OCCO)cc2)cc1	0.408	0.991	0.303	0.964	1.36	1.19	-1.96	1.22	1.13	-1.58 (inactive)	0.628	-2.89 (inactive)	-0.563 (inactive)	0.478 (inactive)	-0.447 (inactive)	0.59	-0.0173	0.369	0.869	1.96
O=C1O[C@H](c2ccccc2)[C@H](c2ccccc2)N2[C@H]1[C@@H](C(=O)O)[C@]1(C(=O)Nc3ccc(C#CC4(O)CCCCCC4)cc31)[C@H]2c1ccc(OCCO)cc1	1.5	1.25	0.115	0.979	0.196	-0.333	-1.42	0.473	0.942	-2.75 (inactive)	-0.0477	-0.551 (inactive)	-1.01 (inactive)	5.5 (inactive)	14.7 (active)	1.52	0.122	0.477	0.617	0.258
[N-]=[N+]=Nc1ccccc1C[C@]1(C(=O)NCCN2CCOCC2)N=C(c2ccc(OCCCO)cc2)O[C@H]1c1ccccc1	1.34	1.27	0.903	0.952	1.29	0.877	0.273	-0.246	0.309	-0.683 (inactive)	0.577	-2.47 (inactive)	0.355 (inactive)	0.4 (inactive)	-0.604 (inactive)	-0.186	0.101	0.729	0.749	0.109
COc1ccc(C(=O)Nc2cccc(CN3C(=O)[C@]4(O[C@H](CC(=O)N5CCC[C@H]5CO)[C@@H]([Si](C)(C)c5ccc(OC)cc5)[C@@H]4C)c4ccccc43)c2)cc1	1.22	1.15	0.407	0.634	1.03	1.33	-0.407	0.728	0.595	-0.895 (inactive)	0.278	-5.56 (inactive)	1.16 (inactive)	0.105 (inactive)	-0.748 (inactive)	-0.349	-0.15	0.421	0.812	1.79
O=C/C=C/c1ccc2c(c1)OCO2	1.33	0.128	0.247	-0.696	0.952	0.398	0.231	0.401	-0.273	-1.04 (inactive)	0.0218	-1.95 (inactive)	-1.39 (inactive)	-0.491 (inactive)	0.106 (inactive)	-0.142	-0.0509	0.219	0.0622	0.504
CC(C)N1C(=O)[C@@]2(c3ccc([N+](=O)[O-])cc3)CC(=O)N(CC34CC5CC(CC(C5)C3)C4)[C@@H]2c2ccc(CO)cc21	-0.193	-1.05	-0.553	-1.1	0.0163	-0.934	0.58	0.0347	1.23	-0.322 (inactive)	-0.61	-0.36 (inactive)	-0.292 (inactive)	0.452 (inactive)	-0.41 (inactive)	-0.842	0.195	-1.81	-0.858	0.453
COC(=O)[C@@]1(Cc2ccccc2)[C@H]2c3cc(C(=O)N(C)C)n(Cc4c(-c5ccccc5)noc4C)c3C[C@H]2CN1C(=O)c1ccccc1	2.29	1.22	1.21	0.968	0.212	-0.533	0.582	-0.579	1.17	1.49 (inactive)	0.235	-2.2 (inactive)	-0.0247 (inactive)	0.201 (inactive)	-0.732 (inactive)	1.47	0.308	0.301	0.584	-0.141
Cc1ccccc1C(O)C1C=CC2C(=O)N(C)C(=O)C2N1Nc1ccccc1 (stereo not given)	1.23	1.16	0.175	1.01	0.459	-0.462	0.0888	-0.395	1.38	0.292 (inactive)	0.125	0.881 (inactive)	0.149 (inactive)	-0.522 (inactive)	-0.0967 (inactive)	1.69	0.112	0.0494	0.303	-0.0269
